Test results published in PubChem BioAssay (NCI).
About 83,000 compounds went through this panel and 20% of them were active in at least one assay; those are over-represented in the sample as a whole.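 Single-dose data. Exposure time 48 hours. Values below 10 considered active.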 A number with no mark means an inactive call. Activity calls are given as the source filed them.

These compounds were tested on PC-3 prostate (assay: NCI-60 one-dose screen, 48 h (100 = growth as untreated, 0 = no growth, -100 = all killed)). Settings: 10 µM unless noted.
For `C#CCNC(=O)c1cccc2c1cc(C)n2-c1nc2c(c(NCc3ccccc3)n1)CCCC2`, the growth was -18.2% (active). For `COc1ccccc1NC(=O)C1CC(c2ccc(F)cc2)=NO1` (configuration not stated), the growth was 104%. With `O=C1Nc2cc(-c3ccc(NC(=O)c4ccccc4)cc3)ccc2/C1=C/c1ccc[nH]1` the growth was 101%. `C=CC(=O)N[C@@H](/C=C/C(=O)OCC)Cc1ccc(-c2cc(Cl)cc(Cl)c2)cc1` gave a growth of 16.9%. Work on `Cc1ccc(NC(=O)c2cc(-c3nc4ccccc4s3)c(=O)n(NS(=O)(=O)c3ccc(Cl)cc3)c2N)cc1` yielded a growth of 100%. `O=C1Nc2cc(-c3ccc(NC(=O)C4CC4)cc3)ccc2/C1=C/c1ccc[nH]1` was tested, and the growth was 104%. In the case of `O=S(=O)(NCCNc1nccc(-c2c(-c3cccc(F)c3)nc3sccn23)n1)c1ccccc1`, the growth is reported as 33.1%. `O=C(NCCNc1nccc(-c2c(-c3cccc(F)c3)nc3sccn23)n1)c1ccc(Cl)cc1` showed a growth of 72.5%. Work on `COc1cc2oc(-c3cccc(C(=O)Nc4ccc(Cl)cc4)c3)cc(=O)c2c(O)c1OC` yielded a growth of 55.1%. `O=C1OC(Cc2ccccc2)C1c1ccccc1` (configuration not stated) was tested, and the growth was 106%. `CC(=O)Nc1ccc(-n2cnc3cc(-c4ccc(OCCN5CCCCC5)cc4)ccc32)cc1` was tested, and the growth was 64.3%. Compound `O=C(N/N=C/c1ccc(Oc2ccccc2)cc1)c1cnn2c1NC(c1ccccc1)C2` (configuration not stated) has a growth of 46.7%. `CCN(CC)CC[n+]1cc2cc(OC)c(OC)cc2c2ccc3cc4c(cc3c21)OCO4` was tested, and the growth was 3.91% (active). In the case of `O=Cc1cc2ccccc2nc1Oc1ccc(C(F)(F)F)cc1`, the growth is reported as 67.8%. In the case of `Cc1cc2nc3c4cc(C=O)ccc4n(CCN(C)C)c3nc2cc1C`, the growth is reported as 15.5%. With `N#Cc1cccc(-c2ccc3c(c2)NC(=O)/C3=C\c2ccc[nH]2)c1` the growth was 70.2%. `CCc1c(Cl)nc(N)nc1Nc1ccc(C)c(C)c1` was tested, and the growth was 95.8%. For `COc1cc(NC(C)CCCNC(=O)CCC(=O)NCCCNCCCCCCCCCCNCCCNC(=O)CCC(=O)NCCCC(C)Nc2cc(OC)cc3cccnc23)c2ncccc2c1` (configuration not stated), the growth was 78.2% [8 µM]. `Cc1ccccc1NS(=O)(=O)c1cccc(C(=O)Nc2ccc(Br)cc2)c1` showed a growth of 27.3% [25 µM]. `COc1cc(/C=C\C(=O)O)ccc1OCc1ccccc1` showed a growth of 92.8%. Work on `CCCCCCCCOc1ccc(/C=N/Nc2cc(C)nc3ccc(Br)cc23)cc1` yielded a growth of 60.8%. Work on `S=c1cc(S)c2cc(Br)ccc2[nH]1` yielded a growth of 78.8%. For `CCOC(=O)CSc1nc2ccccc2c(=O)n1Cc1ccc(S(N)(=O)=O)cc1`, the growth was 91.7%. With `C=C1C(=O)O[C@H]2[C@H]1CC/C(COC(=O)NCc1c[nH]c3ccc(Cl)cc13)=C\CC[C@@]1(C)O[C@@H]21` the growth was 9.72% (active).

The compounds below were run on SK-MEL-5 melanoma in the same assay as above. Settings: 10 µM unless noted.
`COc1ccc(C/C(=C(\C)c2ccc(OCCN3CCCC3)cc2)c2ccc(OCCN3CCCC3)cc2)cc1` was tested, and the growth was -48.8% (active). For `CCOC(=O)Oc1c(OC)cc(C(=O)c2ccc(OC)c(O)c2OC)cc1OC`, the growth was 32%. Work on `CCCCOc1ccc(/C(C)=N/Nc2cc(C)nc3ccc(Br)cc23)cc1` yielded a growth of 96.7%. In the case of `O=[N+]([O-])c1cc(Br)c2cccc3c2c1CC3`, the growth is reported as 102%. `CC(Oc1ccc(C(=O)O)cc1C(F)(F)F)c1ccc(Oc2ccccc2)cn1` (configuration not stated) was tested, and the growth was 98.7%. In the case of `CCN1CCN(CCNc2nccc(-c3c(-c4cccc(OC)c4)nc4occn34)n2)S1(=O)=O`, the growth is reported as 60.5%. In the case of `Cn1c2ccccc2c2c3c(c4c5ccccc5n(C)c4c21)C(=O)OC3`, the growth is reported as 93.5%. For `COc1cc2c(cc1OC)C(=O)/C(=C/c1cc(C)c(O)c(C)c1)S2`, the growth was 21.3%. `O=C(/C=C/c1ccc(F)cc1)c1ccc(NC(=O)N2CCN(c3cc4c(cc3F)c(=O)c(C(=O)O)cn4C3CC3)CC2)cc1` gave a growth of 96.8%. In the case of `O=C1c2ccc3c4c(ccc(c24)C(=O)N1CCCNCc1ccccc1Cl)C(=O)N(CCCNCc1ccccc1Cl)C3=O`, the growth is reported as -96.6% (active). `Cc1cccc(NC(=O)Nc2ccc(-n3cnc4cc(-c5ccc(O)cc5)ccc43)cc2)c1` showed a growth of 14.4%. Work on `c1ccc(-c2cn3c(ccc4ccccc43)n2)cc1` yielded a growth of 27.4%. With `COc1cc2oc(-c3cccc(C(=O)Nc4ccccc4)c3)cc(=O)c2c(O)c1OC` the growth was 71.7%. `Cc1ccc(/C=N/NC(=O)CSc2nc3ccccc3c(=O)n2Cc2ccc(S(N)(=O)=O)cc2)cc1` showed a growth of 74.4%. With `C#CCNC(=O)c1cccc2c1cc(C)n2-c1nc2c(c(NCc3ccccc3)n1)CCCC2` the growth was -94.3% (active). `COc1ccccc1NC(=O)C1CC(c2ccc(F)cc2)=NO1` (configuration not stated) showed a growth of 95.3%. With `O=C1Nc2cc(-c3ccc(NC(=O)c4ccccc4)cc3)ccc2/C1=C/c1ccc[nH]1` the growth was 103%. With `C=CC(=O)N[C@@H](/C=C/C(=O)OCC)Cc1ccc(-c2cc(Cl)cc(Cl)c2)cc1` the growth was -88.2% (active). In the case of `Cc1ccc(NC(=O)c2cc(-c3nc4ccccc4s3)c(=O)n(NS(=O)(=O)c3ccc(Cl)cc3)c2N)cc1`, the growth is reported as 97.8%. Compound `O=C1Nc2cc(-c3ccc(NC(=O)C4CC4)cc3)ccc2/C1=C/c1ccc[nH]1` has a growth of 98.6%. For `O=S(=O)(NCCNc1nccc(-c2c(-c3cccc(F)c3)nc3sccn23)n1)c1ccccc1`, the growth was 19.1%. `O=C(NCCNc1nccc(-c2c(-c3cccc(F)c3)nc3sccn23)n1)c1ccc(Cl)cc1` showed a growth of 33.6%. Work on `COc1cc2oc(-c3cccc(C(=O)Nc4ccc(Cl)cc4)c3)cc(=O)c2c(O)c1OC` yielded a growth of 58.7%. For `O=C1OC(Cc2ccccc2)C1c1ccccc1` (configuration not stated), the growth was 98.9%. `CC(=O)Nc1ccc(-n2cnc3cc(-c4ccc(OCCN5CCCCC5)cc4)ccc32)cc1` was tested, and the growth was 79%. `O=C(N/N=C/c1ccc(Oc2ccccc2)cc1)c1cnn2c1NC(c1ccccc1)C2` (configuration not stated) was tested, and the growth was 41.5%. In the case of `CCN(CC)CC[n+]1cc2cc(OC)c(OC)cc2c2ccc3cc4c(cc3c21)OCO4`, the growth is reported as -68.3% (active). Work on `O=Cc1cc2ccccc2nc1Oc1ccc(C(F)(F)F)cc1` yielded a growth of 94.5%. In the case of `Cc1cc2nc3c4cc(C=O)ccc4n(CCN(C)C)c3nc2cc1C`, the growth is reported as 6.63% (active). Compound `N#Cc1cccc(-c2ccc3c(c2)NC(=O)/C3=C\c2ccc[nH]2)c1` has a growth of 36.6%. `CCc1c(Cl)nc(N)nc1Nc1ccc(C)c(C)c1` gave a growth of 92.9%. Work on `COc1cc(NC(C)CCCNC(=O)CCC(=O)NCCCNCCCCCCCCCCNCCCNC(=O)CCC(=O)NCCCC(C)Nc2cc(OC)cc3cccnc23)c2ncccc2c1` (configuration not stated) yielded a growth of 91% [8 µM]. With `Cc1ccccc1NS(=O)(=O)c1cccc(C(=O)Nc2ccc(Br)cc2)c1` the growth was -38.9% [25 µM] (active). Work on `COc1cc(/C=C\C(=O)O)ccc1OCc1ccccc1` yielded a growth of 94.2%. In the case of `CCCCCCCCOc1ccc(/C=N/Nc2cc(C)nc3ccc(Br)cc23)cc1`, the growth is reported as 76.9%. In the case of `S=c1cc(S)c2cc(Br)ccc2[nH]1`, the growth is reported as 89%. `CCOC(=O)CSc1nc2ccccc2c(=O)n1Cc1ccc(S(N)(=O)=O)cc1` gave a growth of 100%. In the case of `C=C1C(=O)O[C@H]2[C@H]1CC/C(COC(=O)NCc1c[nH]c3ccc(Cl)cc13)=C\CC[C@@]1(C)O[C@@H]21`, the growth is reported as -17.6% (active).
